Compound activity from PubChem.
Pf Dd2 growth = Plasmodium falciparum Dd2 growth inhibition. P. falciparum Dd2 growth, SYBR Green, 72 h. Potency, µM (top dose mostly 28.9 µM), usual class: inhibitors. hit rate 4.3% among 120,000. AID 1347417; active = well fitted inhibition curve with a large enough effect; note: nearly all actives have a fitted effect of over 65% in size
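Infected erythrocytes (Dd2, 0.3% parasitemia, 2.5% hematocrit final) are added to compound in RPMI-1640/Albumax II medium, grown 72 h at 37C in low oxygen, then lysed with saponin/Triton-X containing SYBR Green and read by fluorescence.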
Hits are given with their value; - = inactive; ! = not active in a repeat; [ ] = remark or other dose. The sample as a whole holds a higher share of hits than the screen did.

SMILES | Pf Dd2 growth
Cc1noc(C)c1CC(=O)NCC1CCN(c2cc(-c3ccc(F)cc3)[nH]n2)CC1 | -
Cc1ccc(C(=O)N2CCc3cc(CNS(=O)(=O)c4cccs4)ccc32)cc1 | 8.9µM
COc1ccccc1C(=O)N1CCC2(CC1)NC(=O)N(c1cccc(F)c1)N2 | -
CCc1cccc2c(C(CC(=O)N3CCCC3)c3cccc(Cl)c3)c[nH]c12 (stereo not given) | -
COc1ccccc1CCC(=O)N1C[C@@H](C)[C@](O)(C2CC2)C1 | -
O=C(C1CCN(c2cn[nH]c(=O)c2)C1)N1CCCC1 (stereo not given) | -
COc1ccc(CN(C(=O)Nc2cccc(OC)c2)C2CCN(C(C)=O)CC2)cc1 | -
COc1cncc(Nc2ncc(-c3cccc(F)c3)c3c2OCC3)c1 | 11µM
CCOc1ccc(CC(=O)NC2CCN(c3cc(-c4ccccc4)[nH]n3)C2)cc1OCC (stereo not given) | 7.9µM
CC(=O)C1=C(c2ccc(Cl)c(Cl)c2)N(C(C)=O)n2c(nnc2-c2ccccc2)S1 | -
CC(C)CC(=O)N1CCCC(c2nc(-c3ccccc3)no2)CCNC(=O)CC1 (stereo not given) | -
COc1ccc(-c2nc3cc(C)ccn3c2NC(=O)c2ccc(C)c(C)c2)cc1 | -
CCS(=O)(=O)c1ccccc1C(=O)N(Cc1cccnc1)c1nc2cc(C)c(C)cc2s1 | -
Cc1cnc(C(=O)N[C@@H]2CCC[C@@H]2C(=O)NCCc2cccs2)cn1 | -
O=c1[nH]c2ccccc2n1C1CCN(c2nccc(-c3cccnc3)n2)CC1 | 11.2µM
CC(C)n1ccc2c(NC(=O)Cn3nc4c(cc3=O)CCCCC4)cccc21 | -
CCn1nccc1C(=O)N1CC(Oc2ccc(-c3nc(C)no3)cc2)C1 | -[5.79 µM]
COc1cccc(CC(=O)N2CCCC(c3nc(CCOCC4CCCC4)no3)C2)c1 (stereo not given) | -
CN1C[C@H](O)C[C@H]1c1nnc2n1CCN(C(=O)CCCc1ccccc1)CC2 | -
OC(c1nc(Nc2cccc(Cl)c2)n[nH]1)C1CC1 (stereo not given) | -
CN1CCC2(C1)CN(CC1CCOCC1)c1ccc(C(=O)NCCCO)cc12 (stereo not given) | -
O=C(O)COc1ccc(-c2nccc3c2C(=O)N(Cc2cccc(C(F)(F)F)c2)CC(COc2ccc(OC(F)(F)F)cc2)O3)cc1 (stereo not given) | -
COc1ccc(NC(=O)CSc2cn(CCNC(=O)c3ccc(OC)cc3)c3ccccc23)cc1 | -
CCOCCN1CCN([C@@H]2c3ccccc3C3(CCNCC3)[C@H]2O)CC1 | -
FC(F)(F)C1CN(c2ccc3cc(Cl)ccc3n2)CCO1 (stereo not given) | -
SMILES | Pf Dd2 growth
COc1ccc(-c2nnc([C@H]3CCN(S(=O)(=O)Cc4ccccc4)C3)o2)cc1 | 10µM
Cn1nc(C2CCN(C(=O)c3ccccc3F)CC2)c2c1CCOC2 | -[5.79 µM]
CCc1nc(-c2c3n(c(=O)n(CC(=O)NCc4ccc(F)cc4)c2=O)CCCC3)no1 | -
CN(C)c1ccc(CN2CCC[C@H]2c2nc(-c3ccnc(N4CCC(C(N)=O)CC4)c3)no2)cc1 | -
CCOC(=O)c1ccccc1NC(=O)CN1C(=O)NC2(CCCCC2)C1=O | -
COc1cccc(NC(=O)Cn2c(-c3ccc(F)cc3)nc(C)c(CCO)c2=O)c1 | -
COc1ccccc1CNC(=O)c1ccc(CSc2nc3ccncc3n2Cc2ccccc2C)cc1 | 7.1µM
COc1ccc(C(=O)Nc2ccc3c(N4CCOCC4)ncnc3c2)c(C)c1 | -
O=C(c1cc[nH]c(=O)c1)N1CCCn2ccnc2C1c1ccccc1 (stereo not given) | -
CCn1cc2nc(SCc3ccc(F)cc3)n(Cc3ccc(Cl)cc3)c(=O)c2n1 | -
COc1ccc(CCNC(=O)c2cc(=O)c3cc(C)cc(C)c3o2)cc1OC | -
COc1ccccc1CNC(=O)C1(CCO)CCN(Cc2ccccc2)C1 (stereo not given) | -
COc1ccccc1C(=O)Nc1c(C(=O)N(CCN(C)C)Cc2ccco2)oc2ccccc12 | 6.3µM
COCCc1noc([C@@H]2CN(C3CCCCCC3)C[C@H]2CO)n1 | -
O=C(Nc1ccc(-c2nnc3n2CCCC3)cc1)c1ccncc1 | -
O=C(Nc1ccccc1)Nc1ccc([C@@H](O)[C@H]2COCC(=O)N2Cc2ccc(F)cc2)cc1 | -
O=c1cc(N2CCOCC2)oc2c(-c3ccncc3)nccc12 | -
COc1ccc(NC(=O)N2CCC(Oc3ncccc3C(=O)N3CCOCC3)C2)cc1F (stereo not given) | -
CCCOc1ccc(-c2nn(-c3ccccc3)cc2C2NC(=O)NC(C)=C2C(=O)OC)cc1C (stereo not given) | 10µM
O=C1[C@@H]2C[C@@H](CN2Cc2ccc(C(F)(F)F)cc2)Oc2ccccc2N1Cc1cccnc1 | -
COc1ccc(C(=O)Nc2ccc(-c3noc([C@@H]4CCCN4Cc4ccc(Cl)cc4)n3)cn2)cc1 | 11µM
COCC1CN(C(C)=O)CC12CCN(C(=O)c1cccc(Cl)c1)CC2 (stereo not given) | -
CNC(=O)[C@@H]1C[C@H](Oc2cccnc2)CN1C(=O)CC1CCCCC1 | -
Cc1nc(-c2ccccc2)sc1-c1ccc(SCC(=O)Nc2cccc(C(F)(F)F)c2)nn1 | -
CCOc1ccccc1NC(=O)N1c2ccccc2CC1c1nc(C2CC2)no1 (stereo not given) | -[5.79 µM]
SMILES | Pf Dd2 growth
Cc1cccc(OCc2nnc(-c3ccccc3)o2)c1 | -
CCc1ccccc1NC(c1nnc(-c2cccc(F)c2)o1)c1ccc(F)cc1Cl (stereo not given) | 13µM
CCc1ccc(NC(=O)CN2C(=O)C3(SCC(=O)N3c3ccccc3)c3ccccc32)cc1 (stereo not given) | 11.2µM
c1csc(-c2nc3ccncc3[nH]2)c1 | 17.8µM!
CCc1ncc(CN2CCCC(C(=O)Nc3ccccc3-c3ccc(OC)cc3)C2)cn1 (stereo not given) | -
c1ccc(C(c2cccs2)c2c[nH]c3ccccc23)cc1 (stereo not given) | -
CCNC(=O)N1CCCCCC1CN1CCCC1 (stereo not given) | -
COc1cccc(/C=C/C(=O)Nc2ccc3nc(N4CCN(C)CC4)cc(C)c3c2)c1OC | 1.3µM
O=C(O)CCCc1nc(-c2ccncc2)nn1C1Cc2ccccc2C1 | -
CCCn1cc(S(=O)(=O)c2ccc(CC)cc2)c(=O)c2cc(F)c(N3CCN(C)CC3)cc21 | 7.1µM
COc1nc2c(cc1CNC(=O)CN1CCOCC1)C(=O)N(C1CCCC1)C2 | -
CN1CCN(Cc2nc(C3(O)CCN(C(=O)Cc4ccccc4)CC3)cs2)CC1 | -
COc1cccc(C(=O)N2CCN(c3cc(C(F)(F)F)ncn3)CC2)c1OC | -
COc1ccc(-n2nc(C(=O)N3CCN(c4ccccc4OC)CC3)c3c4ccccc4n(C)c3c2=O)cc1 | -
COCC(=O)NC[C@@H]1C=C(C)[C@H](Cc2nc3ccccc3[nH]2)C[C@H]1C(C)C | -
